# Laboratory results published in article PMC11006913.
# Changes are numbered by the printed parent chain.
# Target: T1, SIX6 (Homo sapiens, UniProt O95475 114-200, T165P)
# T1 sequence: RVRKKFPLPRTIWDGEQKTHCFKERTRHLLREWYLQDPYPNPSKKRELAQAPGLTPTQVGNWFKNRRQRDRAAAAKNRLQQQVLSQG
# Test: PBM; 200 nM protein, PBS
# Settings: dsDNA, one strand shown
row,Sequence,binding signal
1,GACGATCC,"9.26 upbm affinity estimate (log intensity, higher = more binding, comparable within an allelic series)"
2,CCGGATCC,"9.14 upbm affinity estimate (log intensity, higher = more binding, comparable within an allelic series)"
3,GGATACCC,"9.29 upbm affinity estimate (log intensity, higher = more binding, comparable within an allelic series)"
4,CCGATCCG,"9.19 upbm affinity estimate (log intensity, higher = more binding, comparable within an allelic series)"
5,GGGATACC,"9.29 upbm affinity estimate (log intensity, higher = more binding, comparable within an allelic series)"
6,CGATACGC,"9.24 upbm affinity estimate (log intensity, higher = more binding, comparable within an allelic series)"
7,ACCGGATC,"9.31 upbm affinity estimate (log intensity, higher = more binding, comparable within an allelic series)"
8,CCGATACC,"9.05 upbm affinity estimate (log intensity, higher = more binding, comparable within an allelic series)"
9,CAGGGATC,"9.11 upbm affinity estimate (log intensity, higher = more binding, comparable within an allelic series)"
10,AGATCCGC,"9.23 upbm affinity estimate (log intensity, higher = more binding, comparable within an allelic series)"
11,GATACGCC,"9.27 upbm affinity estimate (log intensity, higher = more binding, comparable within an allelic series)"
12,ACGGATCG,"9.19 upbm affinity estimate (log intensity, higher = more binding, comparable within an allelic series)"
13,CGGGTATC,"9.28 upbm affinity estimate (log intensity, higher = more binding, comparable within an allelic series)"
14,GGGATCAC,"9.32 upbm affinity estimate (log intensity, higher = more binding, comparable within an allelic series)"
15,GCGATCCC,"9.24 upbm affinity estimate (log intensity, higher = more binding, comparable within an allelic series)"
16,GCCGATAC,"9.22 upbm affinity estimate (log intensity, higher = more binding, comparable within an allelic series)"
17,ACGATCCG,"9.21 upbm affinity estimate (log intensity, higher = more binding, comparable within an allelic series)"
18,ACCGATCG,"9.18 upbm affinity estimate (log intensity, higher = more binding, comparable within an allelic series)"
19,AGGGATCG,"9.2 upbm affinity estimate (log intensity, higher = more binding, comparable within an allelic series)"
20,GCGGATCC,"9.05 upbm affinity estimate (log intensity, higher = more binding, comparable within an allelic series)"
21,GGGGATCA,"9.12 upbm affinity estimate (log intensity, higher = more binding, comparable within an allelic series)"

# Target: T2, VENTX (Homo sapiens, UniProt O95231 78-163, Y115F)
# T2 sequence: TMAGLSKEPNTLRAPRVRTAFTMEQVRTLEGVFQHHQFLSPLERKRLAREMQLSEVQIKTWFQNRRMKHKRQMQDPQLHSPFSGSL
# Test: PBM; 200 nM protein, PBS
# Settings: dsDNA, one strand shown
row,Sequence,binding signal
1,ACCGATCA,"9.96 upbm affinity estimate (log intensity, higher = more binding, comparable within an allelic series)"
2,CTAATCAC,"11.7 upbm affinity estimate (log intensity, higher = more binding, comparable within an allelic series)"
3,AATCGATT,"10.7 upbm affinity estimate (log intensity, higher = more binding, comparable within an allelic series)"
4,CCGATTTA,"9.97 upbm affinity estimate (log intensity, higher = more binding, comparable within an allelic series)"
5,GTCGATTA,"10.9 upbm affinity estimate (log intensity, higher = more binding, comparable within an allelic series)"
6,AAATCGGT,"9.94 upbm affinity estimate (log intensity, higher = more binding, comparable within an allelic series)"
7,AATCGGTC,"10.1 upbm affinity estimate (log intensity, higher = more binding, comparable within an allelic series)"
8,ATCGATCA,"9.96 upbm affinity estimate (log intensity, higher = more binding, comparable within an allelic series)"
9,CGATTAGA,"10.8 upbm affinity estimate (log intensity, higher = more binding, comparable within an allelic series)"
10,AAATGGGT,"10.2 upbm affinity estimate (log intensity, higher = more binding, comparable within an allelic series)"

# Target: T3, PAX4 (Homo sapiens, UniProt O43316 9-242)
# T3 sequence: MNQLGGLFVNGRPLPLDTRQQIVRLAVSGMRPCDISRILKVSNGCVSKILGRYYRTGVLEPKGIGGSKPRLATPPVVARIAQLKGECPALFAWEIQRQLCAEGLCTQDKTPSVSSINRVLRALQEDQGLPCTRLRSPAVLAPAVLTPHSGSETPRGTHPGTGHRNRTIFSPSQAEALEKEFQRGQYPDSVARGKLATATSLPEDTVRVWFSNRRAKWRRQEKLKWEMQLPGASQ
# Test: PBM; 200 nM protein, PBS
# Settings: dsDNA, one strand shown
row,Sequence,binding signal
1,ATTTTTAC,"10.5 upbm affinity estimate (log intensity, higher = more binding, comparable within an allelic series)"
2,TCTTATCA,"10.6 upbm affinity estimate (log intensity, higher = more binding, comparable within an allelic series)"
3,ATCGATCG,"10.5 upbm affinity estimate (log intensity, higher = more binding, comparable within an allelic series)"
4,CGTGTAAA,"10.4 upbm affinity estimate (log intensity, higher = more binding, comparable within an allelic series)"
5,ACGGATAA,"10.8 upbm affinity estimate (log intensity, higher = more binding, comparable within an allelic series)"
6,TCTGATCA,"10.5 upbm affinity estimate (log intensity, higher = more binding, comparable within an allelic series)"
7,GATTTTCA,"10.7 upbm affinity estimate (log intensity, higher = more binding, comparable within an allelic series)"
8,TAGTCACA,"10.1 upbm affinity estimate (log intensity, higher = more binding, comparable within an allelic series)"
9,AATCGTAT,"10.8 upbm affinity estimate (log intensity, higher = more binding, comparable within an allelic series)"

# Target: T4, PAX4 (Homo sapiens, UniProt O43316 9-242, F177V)
# T4 sequence: T3 sequence with F169V
# Test: PBM; 200 nM protein, PBS
# Settings: dsDNA, one strand shown
row,Sequence,binding signal
1,ATCGATCG,"10 upbm affinity estimate (log intensity, higher = more binding, comparable within an allelic series)"
2,ACGGATAA,"10.1 upbm affinity estimate (log intensity, higher = more binding, comparable within an allelic series)"
3,TCTGATCA,"9.89 upbm affinity estimate (log intensity, higher = more binding, comparable within an allelic series)"
4,AATCGTAT,"10.3 upbm affinity estimate (log intensity, higher = more binding, comparable within an allelic series)"

# Target: T5, PAX4 (Homo sapiens, UniProt O43316 9-242, F177Y)
# T5 sequence: T3 sequence with F169Y
# Test: PBM; 200 nM protein, PBS
# Settings: dsDNA, one strand shown
row,Sequence,binding signal
1,ATCGATCG,"10.1 upbm affinity estimate (log intensity, higher = more binding, comparable within an allelic series)"
2,ACGGATAA,"10.2 upbm affinity estimate (log intensity, higher = more binding, comparable within an allelic series)"
3,TCTGATCA,"9.94 upbm affinity estimate (log intensity, higher = more binding, comparable within an allelic series)"
